Measured values taken from PubChem BioAssay (NCATS).
Results filed as inconclusive are left out. Where a call stands in place of a potency, no number is given. Active and inactive are the calls of the source. The call rests on the fitted dose curve; in most records, active means well fitted curve in the direction sought with a large enough effect; inconclusive means small, poorly fitted or top-dose-only effect, or another doubt; inactive means no such curve, though single readings can be large; an effect the other way counts as inactive or inconclusive.

Columns and labels:
[1] = HPAF-II Cancer Cell Toxicity qHTS against the NCATS CANVASS Library (AID 1347346); further: nearly all actives have a fitted effect of over 55% in size; further: potency means the concentration at half of the fitted maximal effect
Method in brief: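 Cytotoxicity read-out was CellTiter-Glo luminescence after 72 h at 37 degrees C exposure of HPAF-II cells (1000/well) to compounds in an 11-point titration.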

[2] = UWB1.289 Cancer Cell Toxicity qHTS against the NCATS CANVASS Library (AID 1347347); further: nearly all actives have a fitted effect of over 60% in size; further: potency means the concentration at half of the fitted maximal effect
Method in brief: (§1)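 1000 cells/well seeded and rested 4 h at 37 °C before pin transfer of compounds in an 11-pnt series. Exposure 72 h at 37 °C/5% CO2; viability by CellTiter-Glo luminescence after 15 min at room temperature.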

[3] = Panc-1005 Cancer Cell Toxicity qHTS against the NCATS CANVASS Library (AID 1347349); further: nearly all actives have a fitted effect of over 60% in size; further: potency means the concentration at half of the fitted maximal effect
Method in brief: as §1

[4] = SW1088 Cancer Cell Toxicity qHTS against the NCATS CANVASS Library (AID 1347350); further: nearly all actives have a fitted effect of over 75% in size; further: potency means the concentration at half of the fitted maximal effect
Method in brief: as §1

[5] = COV-362 Cancer Cell Toxicity qHTS against the NCATS CANVASS Library (AID 1347352); further: potency means the concentration at half of the fitted maximal effect
Method in brief: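 Toxicity was measured as CellTiter-Glo luminescence after 72 h exposure to an 11-point compound series. Compound was added to 1000 cells/well 4 h after seeding.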

[6] = A2780 Cisplatin Sensitive Ovarian Cancer Cell Toxicity qHTS against the NCATS CANVASS Library (AID 1347353); further: nearly all actives have a fitted effect of over 60% in size; further: potency means the concentration at half of the fitted maximal effect
Method in brief: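 Cisplatin-sensitive A2780 ovarian cells (750/well) received compound in 11 concentrations, and were incubated 72 h at 37 °C. ATP content was measured by ATPLite luminescence; bortezomib served as control.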

[7] = KB-8-5-11 Cancer Cell Toxicity qHTS against the NCATS CANVASS Library (AID 1347364); further: nearly all actives have a fitted effect of over 75% in size; further: potency means the concentration at half of the fitted maximal effect
Method in brief: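 Viability read as CellTiter-Glo luminescence after 72 h at 37 °C, 5% CO2. 11-point compound series on 500 KB-8-5-11 cells/well in DMEM/10% FBS. Follow-up plating included 1 uM tariquidar in the medium.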

[8] = molecular target: Nuclear receptor subfamily 1 group I member 3 (Homo sapiens) (UniProt Q14994); test: qHTS for Constitutive Androstane Receptor (CAR) Antagonist screened against the NCATS CANVASS Library (AID 1347372); further: potency means the concentration at half of the fitted maximal effect
Method in brief: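 Antagonist mode: compound added alongside 50 nM CITCO to HepG2-hCAR-CYP2B6 reporter cells, 24hr at 37C. Viability by CellTiter-Fluor fluorescence, then CAR-driven luciferase by ONE-Glo luminescence.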

[9] = qHTS for Hypoxia signaling pathway (HIF-1) antagonists against the NCATS CANVASS Library (AID 1347374); further: nearly all actives have a fitted effect of over 60% in size; further: potency means the concentration at half of the fitted maximal effect
Method in brief: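 Antagonism scored as loss of CoCl2-driven (60 uM stock added) HRE beta-lactamase signal, read by CCF4 FRET at 460/530 nm. Compounds were tested in an 11-point series on ME-180 reporter cells for 17 hrs at 37C, with parallel CellTiter-Glo cytotoxicity.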

[10] = DH5-alpha competent E. coli microbial cell viability qHTS against the NCATS CANVASS Library (AID 1347377); conditions: outcome: dose series up to 46.1 µM unless noted
Method in brief: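 Bacterial viability as ATP-dependent luminescence (BacTiter-Glo), read after overnight 37 °C exposure of DH5-alpha competent E. coli to compounds in 11-point titration.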

[11] = qHTS for Antimalaria activity screened against the NCATS CANVASS Library (AID 1347380); further: nearly all actives have a fitted effect of over 40% in size; further: potency means the concentration at half of the fitted maximal effect
Method in brief: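 SYBR Green fluorescence at 485/535 nm was read 18 hr after lysis. This followed a 72 hr incubation at 37C in 5% O2, 5% CO2 of Dd2-infected erythrocytes (0.3% parasitemia, 2.5% final hematocrit) with compounds titrated over 11 concentrations.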

[12] = Inflammasome Signaling qHTS Counterscreen: IL-1-beta AlphaLISA counterscreen against the NCATS CANVASS Library (AID 1347381);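 further: cell-free check with purified IL-1β in medium and no THP-1 cells; series mostly up to about 57 µM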
Method in brief: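 Purified IL-1-beta (4 pg/well) + compound, 11-pt conc. series; acceptor beads 6 ug/mL + biotin-Ab 0.6 nM final, 1 h RT; SA-donor 24 ug/ml final, 30 min dark RT; read ex 680/em 615.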

[13] = OV-SAHO Cancer Cell Toxicity qHTS against the NCATS CANVASS Library (AID 1347348); further: nearly all actives have a fitted effect of over 55% in size; further: potency means the concentration at half of the fitted maximal effect
Method in brief: as §1

[14] = molecular target: Luciferin 4-monooxygenase (Photinus pyralis) (UniProt P08659); test: Firefly luciferase counterscreen qHTS: Assay Interference Panel against the NCATS CANVASS Library (AID 1347363); further: series mostly up to about 57 µM
Method in brief: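 Luminescence inhibition readout: compounds (11-point qHTS) sat 15 min at room temperature with substrate mix (0.013 mM luciferin and ATP), then firefly luciferase was added and signal read 5 min later.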

[15] = 10-beta competent E. coli microbial cell viability qHTS against the NCATS CANVASS Library (AID 1347376); further: series mostly up to about 46 µM
Method in brief: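 Read-out: BacTiter-Glo ATP luminescence, taken 20 min after reagent addition. Beforehand, 10-beta competent E. coli at 0.2 OD had been incubated overnight at 37C with compounds at 11 concentrations.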

[16] = qHTS for activators of Nrf2/ARE signaling pathway screened against the NCATS CANVASS Library (AID 1347391); further: nearly all actives have a fitted effect of over 60% in size; further: potency means the concentration at half of the fitted maximal effect
Method in brief: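 Eleven-point qHTS, 16 h treatment of HepG2 cells carrying an ARE-driven beta-lactamase reporter; CCF4 ratio read (405 nm excitation, 460 and 530 nm emission), with CellTiter-Glo ATP luminescence for viability.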

[17] = qHTS for inhibitors of ER calcium dysfunction: SERCaMP assay screened against the NCATS CANVASS Library (AID 1347393);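 further: series mostly up to about 77 µM; lower secreted reporter signal means inhibitor of ER calcium depletion; nearly all actives have a fitted effect of over 40% in size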
Method in brief: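 Thapsigargin-induced ER calcium depletion drives GLuc-SERCaMP secretion from SH-SY5Y cells; compounds given 16 h beforehand were scored by lowered coelenterazine luminescence after 4 h challenge.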

[18] = HEK293 12hr Apoptosis Induction qHTS against the NCATS CANVASS Library (AID 1347361)
Method in brief: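 500 HEK293 cells/well; cpds pin-transferred, 11-pt conc series; 12 h, 37 degrees C/5% CO2; Caspase-Glo 3/7 added, 15 min RT dark; luminescence.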

[19] = Cytotoxicity qHTS for assessment of Hepg2 cells membrane integrity screened against the NCATS CANVASS Library (AID 1347387)
Method in brief: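 Membrane damage quantified as fluorescent LDH-release signal (ex 560, em 590 nm) in HepG2 cells treated 5 hr at 37C. qHTS format, 11 concentrations spanning 0.59 nM - 46 uM final, cells plated at 2000 per well the night before.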

[20] = OV-KATE Cancer Cell Toxicity qHTS against the NCATS CANVASS Library (AID 1347345)
Method in brief: as §1

Sequence of Nuclear receptor subfamily 1 group I member 3 (Homo sapiens) (Q14994 whole entry, looked up): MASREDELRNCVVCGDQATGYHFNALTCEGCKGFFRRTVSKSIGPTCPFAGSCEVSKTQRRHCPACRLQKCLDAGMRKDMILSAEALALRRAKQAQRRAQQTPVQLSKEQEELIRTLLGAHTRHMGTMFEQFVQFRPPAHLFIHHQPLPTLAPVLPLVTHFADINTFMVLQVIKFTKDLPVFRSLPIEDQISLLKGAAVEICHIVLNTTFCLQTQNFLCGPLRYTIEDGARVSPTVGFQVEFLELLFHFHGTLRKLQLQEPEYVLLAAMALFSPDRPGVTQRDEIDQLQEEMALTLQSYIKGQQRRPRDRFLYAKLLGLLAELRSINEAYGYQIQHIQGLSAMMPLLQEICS
Sequence of Luciferin 4-monooxygenase (Photinus pyralis) (P08659 whole entry, looked up): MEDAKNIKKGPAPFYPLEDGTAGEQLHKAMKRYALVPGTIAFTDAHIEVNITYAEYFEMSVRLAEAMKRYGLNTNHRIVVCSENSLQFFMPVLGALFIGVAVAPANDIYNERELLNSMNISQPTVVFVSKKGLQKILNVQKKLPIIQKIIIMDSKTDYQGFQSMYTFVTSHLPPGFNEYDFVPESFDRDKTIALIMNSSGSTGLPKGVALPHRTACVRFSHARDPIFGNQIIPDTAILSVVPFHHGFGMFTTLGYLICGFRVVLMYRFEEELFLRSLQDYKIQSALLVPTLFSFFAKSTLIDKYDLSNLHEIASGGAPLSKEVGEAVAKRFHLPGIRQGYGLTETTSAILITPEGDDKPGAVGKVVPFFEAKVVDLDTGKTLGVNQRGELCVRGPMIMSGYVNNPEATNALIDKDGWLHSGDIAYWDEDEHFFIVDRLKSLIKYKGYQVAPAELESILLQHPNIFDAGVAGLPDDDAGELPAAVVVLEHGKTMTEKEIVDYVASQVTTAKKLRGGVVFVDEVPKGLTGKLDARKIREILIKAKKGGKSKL

C=C[C@](Cl)(CBr)CCC=C(C)C
Potency [1]: inactive | Potency [2]: inactive | Potency [3]: inactive | Potency [4]: inactive | Potency [5]: inactive | Potency [6]: 20900 nM (active) | Potency [7]: inactive | Potency [8]: inactive | Potency [9]: inactive | outcome [10]: inactive | Potency [11]: inactive | outcome [12]: inactive

C/C(=C\[C@H](C)C(=O)CCCC1CC(=O)NC(=O)C1)[C@@H]1OC(=O)/C=C/CC/C=C/[C@H](O)[C@@H](O)[C@@H]1C
Potency [1]: 1330 nM (active) | Potency [2]: 1180 nM (active) | Potency [13]: 747 nM (active) | Potency [3]: 668 nM (active) | Potency [6]: 372 nM (active) | Potency [14]: inactive | Potency [7]: inactive | Potency [8]: 3310 nM (active) | Potency [9]: 374 nM (active) | outcome [15]: inactive | outcome [10]: inactive | Potency [11]: 5290 nM (active) | outcome [12]: inactive | Potency [16]: inactive | Potency [17]: inactive

CO[C@H]1/C=C/CCCCC(=O)O[C@@H](/C(C)=C/[C@H](C)C(=O)C[C@H](O)CC2CC(=O)NC(=O)C2)[C@@H](C)C1
Potency [4]: inactive | Potency [6]: 4690 nM (active) | outcome [18]: inactive | Potency [7]: inactive | Potency [9]: 7470 nM (active) | outcome [10]: inactive | Potency [11]: 9410 nM (active) | outcome [12]: inactive | outcome [19]: inactive | Potency [16]: 16600 nM (active) | Potency [17]: inactive

C/C(=C\[C@H](C)C(=O)/C=C/CC1CC(=O)NC(=O)C1)[C@@H]1OC(=O)/C=C/CC/C=C/C[C@@H](O)[C@@H]1C
Potency [1]: 2980 nM (active) | Potency [2]: 2980 nM (active) | Potency [13]: 2110 nM (active) | Potency [4]: 16800 nM (active) | Potency [5]: 2360 nM (active) | Potency [6]: 1180 nM (active) | Potency [14]: inactive | Potency [8]: 18600 nM (active) | Potency [9]: 1330 nM (active) | outcome [10]: inactive | outcome [12]: inactive | outcome [19]: inactive | Potency [17]: inactive

CC[C@@H]1C[C@@]2(CC)OC(=O)[C@@]3(CC)[C@H](CC)[C@@H]1[C@@H]23
Potency [20]: inactive | Potency [1]: inactive | Potency [2]: inactive | Potency [13]: inactive | Potency [3]: inactive | Potency [4]: inactive | Potency [5]: inactive | Potency [6]: inactive | outcome [18]: inactive | Potency [14]: inactive | Potency [7]: inactive | Potency [9]: inactive | outcome [15]: inactive | outcome [10]: inactive | outcome [12]: inactive | outcome [19]: inactive | Potency [16]: inactive | Potency [17]: inactive

COc1cc([C@@H]2c3cc4c(cc3C[C@@]3(O[C@@H]5O[C@H](CO)[C@@H](O)[C@H](O)[C@H]5O)COC(=O)[C@H]23)OCO4)cc(OC)c1OC
Potency [1]: inactive | Potency [13]: inactive | Potency [6]: 37.2 nM (active) | outcome [18]: inactive | Potency [14]: inactive | Potency [7]: 52.6 nM (active) | Potency [8]: 66 nM (active) | Potency [9]: inactive | outcome [15]: inactive | outcome [10]: inactive | outcome [12]: inactive | outcome [19]: inactive | Potency [17]: inactive

COC(=O)c1cccc2oc(-c3cccc4oc(-c5c(C)cccc5O)nc34)nc12
Potency [20]: inactive | Potency [1]: 2660 nM (active) | Potency [2]: 5290 nM (active) | Potency [4]: 168 nM (active) | Potency [6]: 3320 nM (active) | outcome [18]: inactive | Potency [14]: inactive | Potency [8]: inactive | Potency [9]: 941 nM (active) | outcome [15]: inactive | outcome [19]: inactive | Potency [16]: 1860 nM (active)

C/C=C(/CO)C(=O)O[C@@H]1[C@H](O)[C@@H](C(=O)OC)O[C@@H]2C[C@H]3OC(n4cnc5c(N)ncnc54)[C@H](OC)[C@H]3O[C@@]12O (stereo not given in full)
Potency [20]: inactive | Potency [1]: inactive | Potency [2]: inactive | Potency [13]: inactive | Potency [3]: inactive | Potency [4]: inactive | Potency [5]: inactive | Potency [6]: inactive | outcome [18]: inactive | Potency [14]: inactive | Potency [7]: inactive | Potency [8]: inactive | Potency [9]: inactive | outcome [15]: inactive | outcome [10]: inactive | Potency [11]: inactive | outcome [19]: inactive | Potency [16]: 18600 nM (active) | Potency [17]: inactive

CC(C)=CCC[C@]1(C)[C@H]2CC(=O)[C@@]3(CO3)[C@@H]1C2
Potency [20]: inactive | Potency [1]: inactive | Potency [2]: inactive | Potency [13]: inactive | Potency [3]: inactive | Potency [4]: inactive | Potency [5]: inactive | Potency [6]: inactive | outcome [18]: inactive | Potency [14]: inactive | Potency [7]: inactive | Potency [8]: inactive | Potency [9]: inactive | outcome [15]: inactive | outcome [10]: inactive | outcome [12]: inactive | outcome [19]: inactive | Potency [16]: inactive | Potency [17]: inactive

C[C@@]12CCC[C@@](C)(C(=O)OP(=O)(O)OC[C@H]3O[C@@H](n4cnc5c(N)ncnc54)[C@H](O)[C@@H]3O)[C@H]1C[C@@H](O)[C@@]13C[C@@H](CC[C@@H]21)[C@](C)(O)C3
Potency [20]: inactive | Potency [1]: 4730 nM (active) | Potency [2]: inactive | Potency [13]: inactive | Potency [3]: inactive | Potency [4]: inactive | Potency [5]: inactive | Potency [6]: inactive | outcome [18]: inactive | Potency [7]: inactive | Potency [8]: inactive | outcome [15]: inactive | Potency [11]: inactive | outcome [19]: inactive | Potency [16]: inactive | Potency [17]: inactive

C=C[C@@]1(C)CC[C@@H]([C@H](C)C(C)=O)O1
Potency [20]: inactive | Potency [1]: inactive | Potency [2]: inactive | Potency [13]: inactive | Potency [3]: inactive | Potency [4]: inactive | Potency [5]: inactive | Potency [6]: inactive | outcome [18]: inactive | Potency [14]: inactive | Potency [7]: inactive | Potency [9]: inactive | outcome [15]: inactive | outcome [10]: inactive | outcome [19]: inactive | Potency [16]: inactive | Potency [17]: inactive
